Source: PubChem BioAssay (NCATS)
Where “and” joins values, the source holds several entries; their conditions need not be identical. Identical values can stand only once. Results filed as inconclusive are left out. Some compounds were tested as several samples or in several runs, with calls that do not always agree. Calls of active or inactive are those of the source. Calls come from the whole dose curve; as a rule, active = well fitted inhibition curve with a large enough effect; inconclusive = small, poorly fitted or top-dose-only effect; inactive = flat fitted curve, though single readings scatter.

How the values were obtained:
CRL-7250 = normal cell line; assay: Cytotoxic Profiling of Annotated Libraries Using Quantitative High-Throughput Screening (AID 1296008); conditions: Five cell lines viability, CellTiter-Glo ATP luminescence, 48-72 h; max response: stronger effect = lower value; for max response: % is set by controls: 0 for no effect and ±100 for the full control effect
Method in brief: (§1)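 Cytotoxicity was measured as CellTiter-Glo ATP luminescence, read after 10 min at room temperature. Compound treatment of the cells lasted 48 or 72 hr at 37 degrees Celsius in a qHTS format.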

HEK293 = assay: as above; conditions: Five cell lines viability, CellTiter-Glo ATP luminescence, 48-72 h; max response: stronger effect = lower value
Method in brief: as §1

HaCat [1] = assay: as above; conditions: Five cell lines viability, CellTiter-Glo ATP luminescence, 48-72 h; max response: stronger effect = lower value
Method in brief: as §1

KB-3-1 = assay: as above; conditions: Five cell lines viability, CellTiter-Glo ATP luminescence, 48-72 h; max response: stronger effect = lower value
Method in brief: as §1

NIH3T3 [2] = assay: as above; conditions: Five cell lines viability, CellTiter-Glo ATP luminescence, 48-72 h; max response: stronger effect = lower value
Method in brief: as §1

HACAT [3] = assay: qHTS assay to identify novel small-molecules to repurpose for Merkel cell carcinoma treatment (AID 1296009); conditions: MCC and control cell lines, CellTiter-Glo viability, 72 h; at 44.8 µM (top of the series) unless noted
Method in brief: (§2)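 Cell viability, measured as CellTiter-Glo luminescence, was normalized between DMSO and no-cell wells. The cells had been exposed to 8- or 11-point compound dilutions for 72 hr at 37 degree celsius.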

MCC-13 = assay: as above; conditions: MCC and control cell lines, CellTiter-Glo viability, 72 h; series mostly up to 46 µM
Method in brief: as §2

MCC-26 = assay: as above; conditions: MCC and control cell lines, CellTiter-Glo viability, 72 h; series mostly up to 46 µM
Method in brief: as §2

MKL-1 = assay: as above; conditions: MCC and control cell lines, CellTiter-Glo viability, 72 h; series mostly up to 46 µM
Method in brief: as §2

MKL-2 = assay: as above; conditions: MCC and control cell lines, CellTiter-Glo viability, 72 h; series mostly up to 46 µM
Method in brief: as §2

UISO = assay: as above; conditions: MCC and control cell lines, CellTiter-Glo viability, 72 h; series mostly up to 46 µM
Method in brief: as §2

WaGa = assay: as above; conditions: MCC and control cell lines, CellTiter-Glo viability, 72 h; series mostly up to 46 µM
Method in brief: as §2

PC49 = assay: qHTS profiling for inhibitors of Plasmodium falciparum proliferation (AID 504749); conditions: P. falciparum in erythrocytes, SYBR Green DNA, 72 h; series mostly up to 28.7 µM
Method in brief: (§3)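 SYBR Green fluorescence of parasite DNA, read after lysis and overnight dark incubation, measured growth over 72 h in erythrocyte culture at 0.3% parasitemia and 2.5% hematocrit. Data normalised to DMSO and 0.29 uM artemisinin, with plate-drift correction.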

SC27B = assay: as above; conditions: P. falciparum in erythrocytes, SYBR Green DNA, 72 h; series mostly up to 28.7 µM
Method in brief: as §3

TAB109 = assay: as above; conditions: P. falciparum in erythrocytes, SYBR Green DNA, 72 h; series mostly up to 28.7 µM
Method in brief: as §3

TAB113 = assay: as above; conditions: P. falciparum in erythrocytes, SYBR Green DNA, 72 h; series mostly up to 28.7 µM
Method in brief: as §3

W2 = assay: as above; conditions: P. falciparum in erythrocytes, SYBR Green DNA, 72 h; series mostly up to 28.7 µM
Method in brief: as §3

HEK293T = assay: qHTS assay to identify novel small-molecules to repurpose for Merkel cell carcinoma treatment (AID 1296009); conditions: MCC and control cell lines, CellTiter-Glo viability, 72 h; at 44.8 µM (top of the series) unless noted
Method in brief: as §2

NIH3T3 [4] = assay: as above; conditions: MCC and control cell lines, CellTiter-Glo viability, 72 h; at 44.8 µM (top of the series) unless noted
Method in brief: as §2

TAB165 = assay: qHTS profiling for inhibitors of Plasmodium falciparum proliferation (AID 504749); conditions: P. falciparum in erythrocytes, SYBR Green DNA, 72 h; series mostly up to 28.7 µM
Method in brief: as §3
Note: nearly all actives have a fitted effect of over 60% in size.
Potency is the fitted concentration of half-maximal effect.

CS(=O)(=O)c1ccc([C@@H](O)[C@@H](CO)NC(=O)C(Cl)Cl)cc1
active: Potency (HEK293) 2.99 µM
inactive: max response (CRL-7250) -2.94% | outcome (CRL-7250) | max response (HaCat [1]) 4.09% | outcome (HaCat [1]) | max response (KB-3-1) -5.5% | max response (NIH3T3 [2]) 1.24% and 2.73% | outcome (HACAT [3]) | Potency (MCC-13) | Potency (MCC-26) | Potency (MKL-1) | Potency (MKL-2) | Potency (UISO) | Potency (WaGa)

CN(Cc1cc(Br)cc(Br)c1N)C1CCCCC1
inactive: Potency (PC49) | Potency (SC27B) | Potency (TAB109) | Potency (TAB113) | max response (CRL-7250) 1.14% | outcome (CRL-7250) | outcome (HEK293) | max response (HaCat [1]) 3.33% | outcome (HaCat [1]) | max response (KB-3-1) 2.85% and 5.96% | max response (NIH3T3 [2]) 1.21% | outcome (NIH3T3 [2]) | outcome (HACAT [3]) | outcome (HEK293T) | Potency (MCC-13) | Potency (MCC-26) | Potency (MKL-1) | Potency (MKL-2) | outcome (NIH3T3 [4]) | Potency (UISO) | Potency (WaGa)
active: Potency (W2) 4.26 µM

CC(=O)CC(c1ccccc1)c1c(O)c2ccccc2oc1=O (stereo unspecified)
inactive: max response (CRL-7250) -2.79% | outcome (CRL-7250) | outcome (HEK293) | max response (HaCat [1]) -6.98% | outcome (HaCat [1]) | max response (KB-3-1) 7.33% and -13.6% and 2.81% | max response (NIH3T3 [2]) -11.7% and -5.84% | outcome (HACAT [3]) | outcome (HEK293T) | Potency (MCC-13) | Potency (MKL-1) | Potency (MKL-2) | Potency (UISO) | Potency (WaGa)

CC(C(=O)O)c1ccc2c(c1)CC(=O)c1ccccc1S2 (stereo unspecified)
inactive: max response (CRL-7250) -3.49% and 3.11% | outcome (CRL-7250) | max response (HEK293) -0.0676% and -6.42% and 0.0288% | max response (HaCat [1]) -2.2% and 1.58% | outcome (HaCat [1]) | max response (KB-3-1) -3.77% | outcome (KB-3-1) | max response (NIH3T3 [2]) 4.16% and -0.0725% | outcome (NIH3T3 [2]) | outcome (HACAT [3]) | Potency (MCC-13) | Potency (MCC-26) | Potency (MKL-1) | Potency (MKL-2) | outcome (NIH3T3 [4]) | Potency (UISO) | Potency (WaGa)

C[C@]12C=CC(=O)C=C1CC[C@@H]1[C@@H]2C(=O)C[C@@]2(C)[C@H]1CC[C@]2(O)C(=O)CO
inactive: Potency (PC49) | Potency (SC27B) | Potency (TAB109) | Potency (TAB165) | Potency (W2) | max response (CRL-7250) 2.58% | outcome (CRL-7250) | max response (HEK293) -4.32% and 0.184% | max response (HaCat [1]) -8.77% and -10.7% | max response (KB-3-1) 9.07% and 4.76% | max response (NIH3T3 [2]) -5.75% | outcome (NIH3T3 [2]) | Potency (MCC-13) | Potency (MCC-26) | Potency (MKL-1) | Potency (MKL-2) | outcome (NIH3T3 [4]) | Potency (UISO) | Potency (WaGa)

CC(=O)[C@H]1CC[C@H]2[C@@H]3CC=C4C[C@@H](O)CC[C@]4(C)[C@H]3CC[C@]12C
inactive: max response (CRL-7250) 3.91% | outcome (CRL-7250) | max response (HEK293) -4.16% and 0.472% | max response (HaCat [1]) 2.2% | outcome (HaCat [1]) | max response (KB-3-1) -0.265% and 8.01% | max response (NIH3T3 [2]) 0.775% | outcome (NIH3T3 [2]) | outcome (HACAT [3]) | Potency (MCC-13) | Potency (MKL-1) | Potency (MKL-2) | outcome (NIH3T3 [4]) | Potency (UISO) | Potency (WaGa)

CCC(=O)O[C@]1(C(=O)CCl)[C@@H](C)C[C@H]2[C@@H]3CCC4=CC(=O)C=C[C@]4(C)[C@@]3(F)[C@@H](O)C[C@@]21C
inactive: max response (CRL-7250) -12.4% | outcome (CRL-7250) | max response (HEK293) -0.886% | max response (HaCat [1]) -4.36% and -8.18% | max response (KB-3-1) -5.78% and 1.04% | max response (NIH3T3 [2]) -2.25% | outcome (NIH3T3 [2]) | Potency (MCC-13) | Potency (MKL-1) | Potency (MKL-2) | outcome (NIH3T3 [4]) | Potency (UISO) | Potency (WaGa)

COC(=O)Nc1nc2ccc(S(=O)c3ccccc3)cc2[nH]1 (stereo unspecified)
active: Potency (CRL-7250) 7.5 µM | Potency (HEK293) 841 nM and 16.6 µM | Potency (NIH3T3 [2]) 1.06 µM
inactive: max response (CRL-7250) -3.6% | outcome (HaCat [1]) | outcome (HACAT [3]) | Potency (MCC-26)

CCOC(=O)[C@H](CCc1ccccc1)N[C@H]1CS[C@H](c2cccs2)CN(CC(=O)O)C1=O
inactive and 469 nM (active): Potency (WaGa)
inactive and 1.05 µM (active): Potency (MKL-2)
inactive and 5.26 µM (active): Potency (MKL-1)
inactive: Potency (PC49) | Potency (TAB109) | Potency (TAB113) | max response (CRL-7250) -9.28% | outcome (CRL-7250) | max response (HEK293) 4.3% | outcome (HEK293) | max response (HaCat [1]) 4.5% | outcome (HaCat [1]) | max response (KB-3-1) 4.95% | max response (NIH3T3 [2]) 3.22% and 0.311% | outcome (HACAT [3]) | outcome (HEK293T) | Potency (MCC-13) | Potency (MCC-26) | Potency (UISO)

Cc1cc(NS(=O)(=O)c2ccc(N)cc2)no1
inactive: max response (CRL-7250) -8.57% | outcome (CRL-7250) | max response (HEK293) 1.33% and -5.68% | outcome (HaCat [1]) | max response (KB-3-1) -10.1% | outcome (KB-3-1) | max response (NIH3T3 [2]) -3.95% | outcome (NIH3T3 [2]) | outcome (HACAT [3]) | Potency (MCC-13) | Potency (MCC-26) | Potency (MKL-1) | Potency (MKL-2) | outcome (NIH3T3 [4]) | Potency (UISO) | Potency (WaGa)
